Bioassay records from PubChem BioAssay.
EWS-Fli block: EWS/Fli-driven NR0B1 reporter inhibitors, primary screen, A673 cells, NR0B1 luciferase, luminescence, MLPCN library | 0.67% of 350,000 active | viability-normalised | AID 651661, 2012 | inhibition, % at 12.6 µM;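 active = mean inhibition of at least 50% after viability correction, with every replicate also passing that limit; inconclusive = mean reaches 50% but only one of two replicates passes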;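 note: firefly luciferase signal divided by Alamar Blue viability fluorescence both relative to DMSO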
HIV Env fusion: inhibitors of HIV-1 Env-driven cell-cell fusion, primary screen, HeLa-JRFL effector, CEM21 target cells, luciferase | inhibition, % at 12.3 µM | 1.1% of 360,000 active;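 active = mean replicate inhibition score of at least 50 and every replicate individually at or above 50; inconclusive = only one of the two criteria met; inactive = mean below 50 and not all replicates reaching 50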
miR122 inh: miR-122 Renilla sensor signal increase in Huh7, primary screen, miR-122 inhibitor project, cell-based, single point, plate reader; Huh7 miR-122 Renilla luciferase sensor, 48 h; neutral wells = 0, positive control = 100; activation (reporter increase), % at 12.5 µM; 0.3% of 340,000 active; AID 602342, 2012;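 active = mean replicate activation score at least 90 and every replicate individually at or above 90; inconclusive = only one of the two criteria met; inactive = neither criterion met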;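 note: higher luciferase means less miR-122 activity so hits act as miR-122 inhibitors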
INS-1E GSIS act: GLuc luminescence reporter in INS-1E cells, primary screen for activators of glucose-dependent secretion of insulin; activation, % at 16.6 µM; INS-1E GLuc reporter insulin secretion, 2-3 h; 0.61% of 370,000 active;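 active = lowest replicate activation of at least 40%, so every replicate reaches that level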
PAX8 reporter: inhibitors of PAX8-driven TPO luciferase reporter, primary screen, RMG-I cells, single concentration | AID 652154, 2013 | 1.2% of 360,000 active | SteadyGlo, 24 h | inhibition, % at 12.6 µM;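 active = mean replicate inhibition at least 60% with every replicate also reaching 60%; inconclusive = only one of the two criteria is met; inactive = mean below 60% and not all replicates reaching 60%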;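 note: luciferase light reporting Pax8 driven TPO promoter activity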
Statin myotox sup: suppressors of statin myotoxicity in C2C12 myotubes, primary screen, cell-based, single point, plate reader | C2C12 myotubes + simvastatin, ATP luminescence, 48 h; scaled: DMSO 0, geranylgeraniol control 100 | rescue of ATP level, % at 7.49 µM | 0.78% of 330,000 active;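 active = mean ATP rescue above about 67%, or every replicate alone reaching that limit, limit read from the data, passing the limit was not always enough; inconclusive = no clear call, values can overlap the other calls; inactive = mean under the limit and some replicate under it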;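 note: myotubes were challenged with 10 µM simvastatin during compound exposure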
Large screens that a line does not name were inactive; ! = not active in a repeat; [ ] = another dose, or the depositor's remark. Hits are enriched below; roughly 3.1% of the tested compounds scored in any of these assays.

COc1ccc([C@@H]2[C@@H]3C(=O)N(C(C)(C)C)C(=O)[C@@H]3[C@]3(Cc4ccc(Cl)cc4)C(=O)N(c4ccc(C)cc4)C(=O)N23)cc1	none (no result: miR122 inh)
CC(C)COc1cccc(C(=O)Nc2ccc(S(=O)(=O)N3CCOCC3)cc2)c1	none (no result: EWS-Fli block, PAX8 reporter)
CC1(C)CC(=O)c2sc(NC(=O)CCS(=O)(=O)c3ccccc3)nc2C1	PAX8 reporter 109 (no result: miR122 inh)
COCCn1c(SCC(=O)Nc2ccc(Cl)c(S(=O)(=O)N(C)C)c2)nc2ccccc21	HIV Env fusion 60.2 (no result: EWS-Fli block, INS-1E GSIS act, PAX8 reporter)
CN(c1ccccc1)S(=O)(=O)c1ccc(Cl)c(C(=O)Nc2nc3ccccc3[nH]2)c1	HIV Env fusion 72 (no result: EWS-Fli block)
COc1ccc(CN(C)C[C@@H]2Oc3ccc(NS(=O)(=O)c4ccc(Cl)cc4)cc3CC(=O)N([C@@H](C)CO)C[C@@H]2C)cc1	none (no result: HIV Env fusion)
CC1(C)CC[C@]2(C(=O)n3ccnc3)CC[C@]3(C)[C@H](C(=O)C=C4[C@@]5(C)C=C(C#N)C(=O)C(C)(C)[C@@H]5CC[C@]43C)[C@@H]2C1	EWS-Fli block 76, HIV Env fusion 109 (no result: miR122 inh, Statin myotox sup)
C/C(=N\NC(=O)c1nn(C)cc1Br)c1cccc(NC(=O)C(C)(C)C)c1	none (no result: EWS-Fli block, HIV Env fusion, INS-1E GSIS act, PAX8 reporter)
COc1ccccc1NC(=O)CCNS(=O)(=O)c1ccc2c(c1)CC(C)N2C(=O)C1CC1 (stereo not drawn)	none (no result: EWS-Fli block)
N#Cc1cccc(NC(=O)c2nc(-c3ccccc3)n(-c3ccccc3)n2)c1	none (no result: EWS-Fli block, INS-1E GSIS act)
O=C(NCCCNCCCNC(=O)c1ccccn1)c1ccccn1	Statin myotox sup 115 (no result: EWS-Fli block)
Cc1cc(C)nc(/N=C(\N)Nc2cccc(OCc3ccccc3)c2)n1	EWS-Fli block 53 (no result: INS-1E GSIS act, Statin myotox sup)
CCCCCCCCCn1c2c(c(=N)c3c1CCC3)CCC2	none (no result: EWS-Fli block, HIV Env fusion, INS-1E GSIS act, PAX8 reporter, Statin myotox sup)
Cc1noc(C)c1NC(=O)NCC[C@H]1CC[C@H](NC(=O)Nc2cccc(F)c2)[C@@H](CO)O1	none (no result: miR122 inh)
COc1ccc(OC)c(C2=Nn3c(nnc3-c3ccncc3)SC2)c1	INS-1E GSIS act 41
O=C1C=CC2(O[C@H](c3ccccc3)[C@@H](c3ccccc3)O2)[C@H](Sc2ccccc2O)C1	EWS-Fli block 68 (no result: miR122 inh, Statin myotox sup)
O=C(C[C@@H]1CC[C@H](NC(=O)Nc2cc(F)ccc2F)[C@@H](CO)O1)NCc1ccc2c(c1)OCO2	none
Cc1ccc(C(=O)c2cnc3ccccc3c2-c2ccccc2)cc1	HIV Env fusion 83 (no result: EWS-Fli block, INS-1E GSIS act, PAX8 reporter)
COc1cccc(S(=O)(=O)N[C@H]2C=C[C@H](CC(=O)NCc3ccc(F)cc3)O[C@H]2CO)c1	none (no result: miR122 inh)
O=C1C=CC(=O)N1CCCCCCN1C(=O)C=CC1=O	INS-1E GSIS act 202, PAX8 reporter 109 (no result: EWS-Fli block, miR122 inh, Statin myotox sup)
O=C(NCc1ccco1)C(c1cccnc1)N(C(=O)Cn1nnc2ccccc21)c1ccccc1 (stereo not drawn)	none (no result: EWS-Fli block, HIV Env fusion, PAX8 reporter, Statin myotox sup)
C#CCOCCOCCOCCNc1nc(N2CCN(C(=O)CCCCCCCCCCNC(=O)Cn3cc(C[C@@H](C)O)nn3)CC2)nc(N2CCN(C(=O)CCCCCCCCCCNC(=O)[C@@H](CCC(=O)O)n3cc(CCCCCN)nn3)CC2)n1	none (no result: INS-1E GSIS act)
COc1ccc([C@@H]2[C@@H]3C(=O)N(C(C)(C)C)C(=O)[C@@H]3[C@]3(Cc4ccc(Cl)cc4)C(=O)N(c4cccc(C)c4)C(=O)N23)cc1	HIV Env fusion 90
COc1ccc(Oc2nc(-c3ccccc3)ncc2C(=O)O)cc1	none
CC(C)CC#Cc1cnc2c(c1)C(=O)N([C@@H](C)CO)C[C@@H](C)[C@@H](CN(C)C(=O)c1ccc3c(c1)OCO3)O2	none (no result: PAX8 reporter)
CN=c1scc(-c2ccco2)n1/N=C/c1ccc(O)c(O)c1	none (no result: miR122 inh, Statin myotox sup)
COc1cccc(CNC(=O)CCC2CCCN(C/C=C/c3ccccc3OC)C2)c1 (stereo not drawn)	none
NC1=NC[C@@H](Cc2ccc(O)cc2)N1CCC12CC3CC(CC(C3)C1)C2	INS-1E GSIS act 184
C[C@H]1CCCCO[C@H](CN(C)C(=O)Nc2cccc3ccccc23)[C@@H](C)CN([C@@H](C)CO)C(=O)c2cc(NC(=O)CCC(F)(F)F)ccc2O1	PAX8 reporter 71 (no result: Statin myotox sup)
C[C@H](CO)N1C[C@H](C)[C@@H](CN(C)C(=O)Nc2ccc(C(F)(F)F)cc2)Oc2ccc(NS(=O)(=O)c3ccc(F)cc3)cc2CC1=O	none
CCCc1cn(CC[C@@H]2CC[C@H](NC(=O)C3CC3)[C@@H](CO)O2)nn1	none (no result: miR122 inh)
CC(=O)C1CCC2C3CC=C4CC(SC(=N)N)CCC4(C)C3CCC12C (stereo not drawn)	INS-1E GSIS act 284 (no result: miR122 inh, PAX8 reporter, Statin myotox sup)
Oc1cccc2cc(Nc3ccccc3)cnc12	PAX8 reporter 94 (no result: HIV Env fusion)
COc1cc(OC)cc(C(=O)c2c(C)c(C#N)c3ccccn23)c1	EWS-Fli block 58
Cc1ccc(C(O)(c2ccccc2)c2ccccc2C(C)N(C)C)c(C)c1 (stereo not drawn)	HIV Env fusion 79 (no result: EWS-Fli block, miR122 inh, PAX8 reporter, Statin myotox sup)
C[C@@H]1CN([C@@H](C)CO)C(=O)c2cc(NC(=O)Nc3ccc(F)cc3)ccc2O[C@@H](C)CCCCO[C@@H]1CN(C)C	none
CNC[C@@H]1Oc2ccc(NC(=O)c3ccncc3)cc2CC(=O)N([C@H](C)CO)C[C@@H]1C	none
C/C(=N\NC(=O)c1nn(C)cc1Br)c1ccc(NC(=O)c2ccncc2)cc1	PAX8 reporter 87 (no result: HIV Env fusion, miR122 inh, Statin myotox sup)
CC(C)(C)[C@H](N)C(=O)N[C@H]1CCC2C3CC=C4C[C@@H](O)CC[C@]4(C)C3CC[C@@]21C (stereo partly drawn)	EWS-Fli block 56, INS-1E GSIS act 202, PAX8 reporter 95 (no result: Statin myotox sup)
C[C@@H]1CN([C@@H](C)CO)C(=O)Cc2cc(NC(=O)C3CCCCC3)ccc2O[C@H]1CN(C)Cc1ccc(-c2ccccc2)cc1	Statin myotox sup 137
CCCNC(=O)Nc1ccc2c(c1)OC[C@@H](C)N(CC1CCCC1)C[C@@H](C)[C@@H](OC)CN(C)C2=O	none (no result: miR122 inh)
COCCN(C(=O)COC(=O)Cc1cccc(OC)c1)c1c(N)n(CC(C)C)c(=O)[nH]c1=O	INS-1E GSIS act 53 (no result: PAX8 reporter)
COc1ccc(NC(=O)Nc2ccc3c(c2)C(=O)N([C@H](C)CO)C[C@@H](C)[C@H](CN(C)S(=O)(=O)c2ccccc2)O3)cc1	none (no result: PAX8 reporter, Statin myotox sup)
CC(C)(C)n1nnnc1C(c1ccc(F)cc1)N(Cc1ccc(F)cc1)Cc1ccco1 (stereo not drawn)	HIV Env fusion 124 (no result: EWS-Fli block, INS-1E GSIS act, Statin myotox sup)
C(=C\c1ccc(C2[C@@H]3CN(Cc4ccc5c(c4)OCO5)C[C@H]2N3)cc1)/c1ccccc1 (stereo partly drawn)	PAX8 reporter 81! (no result: HIV Env fusion, miR122 inh, Statin myotox sup)
Cc1noc(C)c1NC(=O)N(C)C[C@@H]1OCCCC[C@H](C)Oc2ccc(NC(=O)Cc3ccccc3)cc2C(=O)N([C@@H](C)CO)C[C@@H]1C	none (no result: PAX8 reporter, Statin myotox sup)
CCCCOCC1CN(CCCC)S(=O)(=O)c2c(Oc3ccc(C)cc3)cccc2O1 (stereo not drawn)	HIV Env fusion 65 (no result: miR122 inh, Statin myotox sup)
COc1ccc(CN(C)C[C@H]2Oc3ccc(NS(=O)(=O)c4ccccc4)cc3CC(=O)N([C@@H](C)CO)C[C@@H]2C)cc1	Statin myotox sup 66 (no result: PAX8 reporter)
COc1ccc([C@@H]2[C@@H]3C(=O)N(C(C)(C)C)C(=O)[C@@H]3[C@]3(CC(C)C)C(=O)N(c4ccc(C(F)(F)F)cc4)C(=O)N23)cc1	HIV Env fusion 109 (no result: miR122 inh)
CCN(CC)c1ccc(NC(=O)CSc2nc3nc(C)cc(C)c3c(=O)[nH]2)cc1	INS-1E GSIS act 42 (no result: PAX8 reporter)
